According to PubChem BioAssay AID1159580 (chemical genetic matrix, 2015):
Values joined by “and” are separate entries in the source; they are usually repeats but may differ in a detail not shown here. Equal entries are not always repeated. Among all 5,500 compounds or so, about 2,000 (36%) were called active. Roughly 18% stayed inconclusive and do not appear here. Some of the results follow. A number with no mark means an inactive call. No stated cut-off is given here; in the data, active means normalized growth mostly below about 0.91 (no sharp cut-off); inconclusive means no clear call, values can overlap the other calls; inactive means mostly above about 0.92.

Assay: chemical genetic growth profiling, strain panel (AID 1159580);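 further: tested at 20 µM; growth read once vehicle control cultures reached saturation at 30 °C; 1 = growth at the plate median or of vehicle wells; lower values mean less growth of the strain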
Conditions: S. cerevisiae deletion strains, growth OD

With `Nc1c2ccccc2nc2ccccc12` (tested in a mixture with another compound) the normalized growth (locus YAL013W, strain DEP1, hits give low values) was 0.822 (active), the normalized growth (locus YAL021C, strain ccr4, hits give low values) was 0.67 (active) and the normalized growth (locus YAL026C, strain drs2, hits give low values) was 0.541 (active). The normalized growth (locus YAL030W, strain snc1, hits give low values) was 0.679 (active), the normalized growth (locus YBL061C, strain skt5, hits give low values) was 0.795 (active) and the normalized growth (locus YBR009C, strain hhf1, hits give low values) was 0.495 (active). The normalized growth (locus YBR021W, strain FUR4, hits give low values) was 0.985, the normalized growth (locus YBR023C, strain chs3, hits give low values) was 0.751 (active) and the normalized growth (locus YBR171W, strain sec66, hits give low values) was 0.964. For the same compound, the normalized growth (locus YBR229C, strain ROT2, hits give low values) was 0.976, the normalized growth (locus YBR231C, strain swc5, hits give low values) was 0.677 (active) and the normalized growth (locus YBR279W, strain paf1, hits give low values) was 0.555 (active). The normalized growth (locus YCL011C, strain gbp2, hits give low values) was 0.704 (active), the normalized growth (locus YCL016C, strain dcc1, hits give low values) was 0.467 (active) and the normalized growth (locus YCL029C, strain bik1, hits give low values) was 0.485 (active). For the same compound, the normalized growth (locus YCL061C, strain MRC1, hits give low values) was 0.842 (active), the normalized growth (locus YCL069W, strain vba3, hits give low values) was 0.777 (active) and the normalized growth (locus YCR088W, strain abp1, hits give low values) was 0.682 (active). The normalized growth (locus YDL005C, strain med2, hits give low values) was 0.801 (active), the normalized growth (locus YDL035C, strain GPR1, hits give low values) was 0.507 (active) and the normalized growth (locus YDL040C, strain nat1, hits give low values) was 0.875 (active). For the same compound, the normalized growth (locus YDL074C, strain BRE1, hits give low values) was 0.498 (active), the normalized growth (locus YDL101C, strain DUN1, hits give low values) was 0.76 (active) and the normalized growth (locus YDL134C, strain PPH21, hits give low values) was 0.629 (active). For the same compound, the normalized growth (locus YDL185W, strain tfp1, hits give low values) was 0.998, the normalized growth (locus YDL192W, strain arf1, hits give low values) was 0.691 (active) and the normalized growth (locus YDR001C, strain nth1, hits give low values) was 0.956. For the same compound, the normalized growth (locus YDR069C, strain doa4, hits give low values) was 0.519 (active), the normalized growth (locus YDR101C, strain arx1, hits give low values) was 0.593 (active) and the normalized growth (locus YDR137W, strain rgp1, hits give low values) was 0.572 (active). The normalized growth (locus YDR150W, strain NUM1, hits give low values) was 0.883 (active), the normalized growth (locus YDR159W, strain sac3, hits give low values) was 0.773 (active) and the normalized growth (locus YDR162C, strain NBP2, hits give low values) was 0.718 (active). For the same compound, the normalized growth (locus YDR297W, strain sur2, hits give low values) was 0.749 (active), the normalized growth (locus YDR318W, strain mcm21, hits give low values) was 0.655 (active) and the normalized growth (locus YDR334W, strain swr1, hits give low values) was 0.943. For the same compound, the normalized growth (locus YDR335W, strain msn5, hits give low values) was 0.807 (active), the normalized growth (locus YDR388W, hits give low values) was 0.406 (active) and the normalized growth (locus YDR392W, strain spt3, hits give low values) was 0.6 (active). For the same compound, the normalized growth (locus YDR502C, strain sam2, hits give low values) was 0.606 (active), the normalized growth (locus YEL003W, strain gim4, hits give low values) was 0.665 (active) and the normalized growth (locus YEL037C, strain rad23, hits give low values) was 0.763 (active). For the same compound, the normalized growth (locus YEL061C, strain CIN8 (second series), hits give low values) was 0.887 (active), the normalized growth (locus YEL061C, strain CIN8, hits give low values) was 0.838 (active) and the normalized growth (locus YER015W, strain faa2, hits give low values) was 0.821 (active). The normalized growth (locus YER016W, strain bim1, hits give low values) was 0.686 (active), the normalized growth (locus YER110C, hits give low values) was 0.996 and the normalized growth (locus YER111C, strain swi4, hits give low values) was 0.904 (active). For the same compound, the normalized growth (locus YER155C, strain BEM2 (second series), hits give low values) was 0.774 (active), the normalized growth (locus YER155C, strain BEM2, hits give low values) was 0.89 (active) and the normalized growth (locus YER167W, strain BCK2, hits give low values) was 0.58 (active). For the same compound, the normalized growth (locus YFR010W, strain ubp6, hits give low values) was 0.627 (active), the normalized growth (locus YGL078C, strain dbp3, hits give low values) was 0.778 (active) and the normalized growth (locus YGL086W, strain mad1, hits give low values) was 0.618 (active). The normalized growth (locus YGL167C, strain pmr1, hits give low values) was 0.927, the normalized growth (locus YGL173C, strain kem1, hits give low values) was 0.656 (active) and the normalized growth (locus YGL227W, strain vid30, hits give low values) was 0.836 (active). For the same compound, the normalized growth (locus YGL240W, strain doc1, hits give low values) was 0.874 (active), the normalized growth (locus YGL248W, strain PDE1, hits give low values) was 0.559 (active) and the normalized growth (locus YGL253W, strain hxk2, hits give low values) was 0.582 (active). For the same compound, the normalized growth (locus YGR078C, strain PAC10, hits give low values) was 0.703 (active), the normalized growth (locus YGR135W, strain pre9, hits give low values) was 0.704 (active) and the normalized growth (locus YGR229C, strain SMI1, hits give low values) was 0.68 (active). For the same compound, the normalized growth (locus YGR252W, strain gcn5, hits give low values) was 0.461 (active), the normalized growth (locus YHR013C, strain ard1, hits give low values) was 0.494 (active) and the normalized growth (locus YHR027C, strain rpn1, hits give low values) was 0.853 (active). For the same compound, the normalized growth (locus YHR030C, strain SLT2, hits give low values) was 0.749 (active) and 0.474 (active), the normalized growth (locus YHR079C, strain IRE1 (second series), hits give low values) was 0.531 (active) and the normalized growth (locus YHR079C, strain IRE1, hits give low values) was 0.484 (active). The normalized growth (locus YHR129C, strain ARP1, hits give low values) was 0.781 (active), the normalized growth (locus YHR142W, strain chs7, hits give low values) was 0.729 (active) and the normalized growth (locus YHR200W, strain rpn10, hits give low values) was 0.735 (active). For the same compound, the normalized growth (locus YIL066C, strain RNR3, hits give low values) was 0.775 (active), the normalized growth (locus YIL073C, strain SPO22, hits give low values) was 0.535 (active) and the normalized growth (locus YIL125W, strain kgd1, hits give low values) was 0.9 (active). For the same compound, the normalized growth (locus YIR030C, strain dcg1, hits give low values) was 0.575 (active), the normalized growth (locus YJL092W, strain hpr5, hits give low values) was 0.802 (active) and the normalized growth (locus YJL095W, strain BCK1 (second series), hits give low values) was 0.766 (active). The normalized growth (locus YJL095W, strain BCK1, hits give low values) was 0.474 (active) and 0.436 (active), the normalized growth (locus YJL115W, strain asf1, hits give low values) was 0.849 (active) and the normalized growth (locus YJL129C, strain trk1, hits give low values) was 1.02. For the same compound, the normalized growth (locus YJL134W, strain LCB3, hits give low values) was 0.982, the normalized growth (locus YJL154C, strain vps35, hits give low values) was 0.859 (active) and the normalized growth (locus YJL164C, strain tpk1, hits give low values) was 0.562 (active). The normalized growth (locus YJL166W, strain qcr8, hits give low values) was 0.693 (active), the normalized growth (locus YJL168C, strain set2, hits give low values) was 0.946 and the normalized growth (locus YJL187C, strain SWE1 (second series), hits give low values) was 0.565 (active). The normalized growth (locus YJL187C, strain SWE1, hits give low values) was 0.813 (active), the normalized growth (locus YJR043C, strain POL32, hits give low values) was 0.686 (active) and the normalized growth (locus YJR066W, strain TOR1, hits give low values) was 0.397 (active). The normalized growth (locus YJR075W, strain HOC1, hits give low values) was 0.505 (active).
